Assay outcomes (PubChem BioAssay)
A selection: hits, their analogues and other compounds. The true share with any hit is near 21%.
CYP2C9 activ: activators of human CYP2C9; P11712; recombinant CYP2C9, luciferin-H conversion, luminescence; active compounds read high; factor 1 = untreated enzyme, 0 = blocked; activation factor at 5 µM; 96,000 tested, 1.4% active; AID 1024;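 active = activation factor of 2 or more for CYP2C9 at a 5 µM dose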
Target sequence (P11712 whole entry, looked up): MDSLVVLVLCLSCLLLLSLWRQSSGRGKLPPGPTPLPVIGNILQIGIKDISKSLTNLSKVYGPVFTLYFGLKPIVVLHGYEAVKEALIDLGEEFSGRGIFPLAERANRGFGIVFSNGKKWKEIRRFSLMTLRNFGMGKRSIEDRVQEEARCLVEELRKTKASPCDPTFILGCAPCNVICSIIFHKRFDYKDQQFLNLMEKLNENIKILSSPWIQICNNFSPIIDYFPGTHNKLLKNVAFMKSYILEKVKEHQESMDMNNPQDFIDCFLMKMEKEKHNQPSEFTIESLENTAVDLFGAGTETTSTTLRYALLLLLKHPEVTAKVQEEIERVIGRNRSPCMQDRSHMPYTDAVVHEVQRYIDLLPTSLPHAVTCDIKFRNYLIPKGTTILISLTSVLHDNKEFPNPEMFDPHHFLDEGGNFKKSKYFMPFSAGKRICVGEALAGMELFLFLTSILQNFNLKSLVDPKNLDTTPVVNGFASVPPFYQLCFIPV
CYP2C9 inhib: blocks human cytochrome P450 2C9. CYP2C9 Supersomes, luciferin-H conversion, luminescence. inhibition, % at 5 µM. 96,000 tested, 20% active;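 active = blocking of liver enzyme CYP2C9 beyond about 50% at 5 µM, limit read from the data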
CYP2C19 inh: blocks human cytochrome P450 2C19; P33261; CYP2C19 Supersomes, luciferin-H EGE luminescence, 30 min; inhibition, % at 5 µM; 96,000 tested, 21% active; AID 778;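 active = CYP2C19 inhibition above a set limit at 5 µM in the primary screen, cut at about 50% in these data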
CYP2C19 activ: activators of human cytochrome P450 2C19 | P33261 | recombinant CYP2C19, luciferin-H EGE luminescence; active compounds read high; 0 = fully inhibited enzyme, 1 = untreated enzyme | activation factor at 5 µM | 96,000 tested, under 10 active;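 active = activation factor of at least 2 at 5 µM in the primary screen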
MRP resist rev: reverses drug resistance mediated by MRP | differential viability (reversal), % at 10 µM | AID 602 | H69AR cells + 2 uM doxorubicin, CellTiter-Glo, 72 h | 85,000 tested, 0.04% active;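 active = viability drop by adding the cancer drug above about 55%, with treated viability meeting a 40% cutoff, limit read from the data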;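 also: larger differential means the compound sensitizes cells more to doxorubicin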
MRP-1 activ: MRP-1 activation; AID 799; viability increase, % at 10 µM; 140,000 tested, 0.61% active; H69AR cells + doxorubicin, viability rescue, CellTiter-Glo;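 active = viability gain under doxorubicin at or above a set limit, the compound median plus 3 SD, cut at about 4.7% in these data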;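 also: MRP-1 overexpressing cells given doxorubicin 25 µM after compound pretreatment; 18-22 h compound pretreatment then 72 h with doxorubicin before readout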
Large screens that a line does not name were inactive.

O=C(c1ccc([N+](=O)[O-])cc1)N(Cc1ccc(Cl)cc1)N1C(=O)CCCC1=O	CYP2C19 inh 51
O=C(Cn1ccc2ccccc2c1=O)NCCC(=O)NC1CCN(Cc2ccccc2)CC1	none
N#Cc1c(NC(NC(=O)c2ccco2)C(=O)c2ccccc2)sc2c1CCCC2 (configuration not stated)	CYP2C9 inhib 76.0
O=C(CCCN1C(=O)c2ccccc2C1=O)NC1CCCCCC1	none
Cc1ccc(N(C(C)C(=O)N2CCCCC2)S(C)(=O)=O)cc1C (configuration not stated)	CYP2C19 inh 81.7
CCCCCCCCCCS(=O)(=O)N/N=C/c1ccc(O)cc1	none (no result: CYP2C9 activ, CYP2C9 inhib, CYP2C19 inh, CYP2C19 activ, MRP resist rev)
O=C(c1ccco1)N1CCN(C(=O)c2cccn3c(=O)c4c5c(sc4nc23)CCCC5)CC1	none (no result: CYP2C9 activ, CYP2C9 inhib, CYP2C19 inh, CYP2C19 activ, MRP-1 activ)
CCN(C(=O)CCc1nc(-c2ccc(OC)cc2)no1)c1cc(OC)ccc1OC	CYP2C9 inhib 75, CYP2C19 inh 59
O=C(CN1CCN(c2ccccc2F)CC1)c1ccc2cc[nH]c2c1	none
CCC1(C)Cc2c(sc3c2c(=O)n(C)c2nnc(SCC(=O)c4ccc(Cl)cc4)n32)CO1 (configuration not stated)	none (no result: CYP2C9 activ, CYP2C9 inhib, CYP2C19 inh, CYP2C19 activ, MRP-1 activ)
CC(=O)NCCC(Cc1ccccc1)c1ccco1 (configuration not stated)	none (no result: CYP2C9 activ, CYP2C9 inhib, CYP2C19 inh, CYP2C19 activ)
COc1ccc(C2CC(C(F)(F)F)n3nc(C(=O)Nc4c(C)n(C)n(-c5ccccc5)c4=O)c(Cl)c3N2)cc1 (configuration not stated)	none (no result: CYP2C9 activ, CYP2C9 inhib, CYP2C19 inh, CYP2C19 activ, MRP resist rev)
O=C(O)CCC1COc2ccccc2O1 (configuration not stated)	none
O=C(CN1CCCC1)N1CCCC(c2ccc(F)cc2)c2ccc(F)cc21 (configuration not stated)	none (no result: CYP2C9 activ, CYP2C9 inhib, CYP2C19 inh, CYP2C19 activ, MRP resist rev)
Cc1ccn2c(C(=O)N/N=C/c3ccc(CNC(=O)C(=O)Nc4ccc(C)c(C)c4)o3)c(C)nc2c1	none (no result: CYP2C9 activ, CYP2C9 inhib, CYP2C19 inh, CYP2C19 activ, MRP resist rev)
FC(F)(F)c1cc(N2CCOCC2)nc(-c2ccccc2)n1	none (no result: CYP2C9 activ, CYP2C9 inhib, CYP2C19 inh, CYP2C19 activ, MRP resist rev)
CCOC(=O)/C(C#N)=C\c1ccc(OCC(=O)Nc2ccc(C)cc2C)c(OC)c1	CYP2C19 inh 77.5 (no result: MRP resist rev)
COc1ccc(S(=O)(=O)c2ccc(OC)cc2)cc1	CYP2C19 inh 99
C=CCn1c(C)cc(C(=O)COC(=O)c2ccc3c(c2)NC(=O)CS3)c1C	none (no result: CYP2C9 activ, CYP2C9 inhib, CYP2C19 inh, CYP2C19 activ, MRP resist rev)
CCN(CCO)c1ncnc2c1sc1nc(C(C)C)c3c(c12)CC(C)(C)OC3	CYP2C9 inhib 76 (no result: MRP resist rev)
CCN=C1SC(CC(=O)Nc2ccc(N3CCOCC3)cc2)C(=O)N1CC (configuration not stated)	none
Cc1onc(-c2ccccc2)c1C(=O)N1CCCc2ccccc21	CYP2C19 inh 69
C/C(=N\NC(=O)Nc1ccccc1)c1ccc2ccccc2c1	none (no result: CYP2C9 activ, CYP2C9 inhib, CYP2C19 inh, CYP2C19 activ, MRP resist rev)
COCCN1CN(S(=O)(=O)c2ccc(Cl)cc2)c2nc3ccccc3nc21	CYP2C9 inhib 51, CYP2C19 inh 94
CC(=O)c1c(C)[nH]c(C(=O)NCc2ccccc2Cl)c1C	none (no result: CYP2C9 activ, CYP2C9 inhib, CYP2C19 inh, CYP2C19 activ)
O=C(Nc1sc2c(c1C(=O)NC1CCCCC1)CCC2)c1ccco1	none
CCC1CCC(c2nnc(-c3ccc([N+](=O)[O-])cc3)o2)CC1 (configuration not stated)	none (no result: CYP2C9 activ, CYP2C9 inhib, CYP2C19 inh, CYP2C19 activ, MRP resist rev)
CC(=O)Nc1ccc(NC(=O)c2ccccc2Sc2ccc([N+](=O)[O-])cc2Cl)cc1	none (no result: CYP2C9 activ, CYP2C9 inhib, CYP2C19 inh, CYP2C19 activ, MRP resist rev)
O=S1(=O)c2cccc3cccc(c23)N1Cc1ccc(-c2nnco2)cc1	CYP2C9 inhib 53, CYP2C19 inh 68
NNc1ncnc2c1cnn2-c1ccccc1	none
CCC(CCC(=O)Nc1ccc(S(N)(=O)=O)cc1)C(=O)O (configuration not stated)	none
CCCCn1nnnc1NCc1ccc(OC)c(OC)c1	none
CCC(CC)C(=O)Nc1cccc(C(=O)c2ccccc2)c1	CYP2C9 inhib 55.4, CYP2C19 inh 69.5
O=c1c2ccccc2nnn1Cc1nnc(-c2ccccc2Br)o1	CYP2C19 inh 82
COc1ccc(-n2c(C)c(C(C)=O)c3cc(O)ccc32)cc1	CYP2C9 inhib 61, CYP2C19 inh 90 (no result: MRP resist rev)
CCCCOc1ccc(NC(=O)CSc2nnnn2C)cc1	none
Cc1ccc(-c2noc(CCC(=O)Nc3ccccc3C)n2)cc1	none
O=C(c1ccco1)[C@@H]1[C@@H]2C(=O)N(c3ccc(F)cc3)C(=O)[C@@H]2C2c3ccccc3C=CN21 (some centres not stated)	none
CCOc1ccc(N(CC(=O)Nc2cccc(Cl)c2)S(=O)(=O)c2c(C)noc2C)cc1	none
CN(Cc1ccccc1)S(=O)(=O)c1ccc2c(c1)OCCO2	CYP2C19 inh 87
CCOc1ccc(C2C=C(c3ccccc3)Nc3nnnn32)cc1 (configuration not stated)	CYP2C9 inhib 62.5, CYP2C19 inh 64.3
